Binding signal data for one sequence are collected here from publication PMC7862700, “An all-to-all approach to the identification of sequence-specific readers for epigenetic DNA modifications on cytosine”.

Holding throughout (test): DAPPL (digital affinity profiling via proximity ligation, sequencing); 10 mM Tris-HCl pH 7.5, 50 mM NaCl, 1 mM DTT, 4% glycerol, room temperature, 30 min; GST-TFs on glutathione beads, 16-mer random dsDNA library, 0.1% formaldehyde crosslink after washing; high values mean tight binding
Holding throughout (conditions): protein: recombinant; tags: N-terminal GST; dsDNA, one strand shown

The target in one assay is T1, ELK1 (Homo sapiens, UniProt P19419 1-428).
T1 sequence: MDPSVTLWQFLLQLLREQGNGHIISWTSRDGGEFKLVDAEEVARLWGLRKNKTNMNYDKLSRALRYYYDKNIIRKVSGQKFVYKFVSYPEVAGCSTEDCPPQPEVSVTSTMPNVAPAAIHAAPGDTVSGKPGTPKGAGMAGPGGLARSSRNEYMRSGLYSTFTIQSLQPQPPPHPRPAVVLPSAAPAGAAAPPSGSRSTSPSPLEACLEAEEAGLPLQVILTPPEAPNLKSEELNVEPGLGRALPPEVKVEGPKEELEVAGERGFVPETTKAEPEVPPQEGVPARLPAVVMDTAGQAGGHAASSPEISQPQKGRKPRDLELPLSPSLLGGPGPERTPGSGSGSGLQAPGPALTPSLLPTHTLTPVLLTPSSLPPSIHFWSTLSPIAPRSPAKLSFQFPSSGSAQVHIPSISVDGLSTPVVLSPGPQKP
Summed up: (§1)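 Beads coated with glutathione captured GST-fused human transcription factors that had been expressed in yeast, and the factors were then given DNA barcodes and pooled with a tag-only sample. The pools were incubated with 200 nmole of a random double-stranded 16-mer DNA library in Tris/NaCl/DTT/glycerol buffer for 30 min at room temperature, washed, crosslinked with 0.1% formaldehyde and proximity-ligated with BsaI/T4 ligase at 37 °C for 1 h. PCR amplification and Illumina NextSeq500 sequencing came last. Binding signal is each hexamer's read frequency for a factor divided by its frequency for the tag-only sample.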

A further assay concerns the target T2, GABPA (Homo sapiens, UniProt Q06546 1-454).
T2 sequence: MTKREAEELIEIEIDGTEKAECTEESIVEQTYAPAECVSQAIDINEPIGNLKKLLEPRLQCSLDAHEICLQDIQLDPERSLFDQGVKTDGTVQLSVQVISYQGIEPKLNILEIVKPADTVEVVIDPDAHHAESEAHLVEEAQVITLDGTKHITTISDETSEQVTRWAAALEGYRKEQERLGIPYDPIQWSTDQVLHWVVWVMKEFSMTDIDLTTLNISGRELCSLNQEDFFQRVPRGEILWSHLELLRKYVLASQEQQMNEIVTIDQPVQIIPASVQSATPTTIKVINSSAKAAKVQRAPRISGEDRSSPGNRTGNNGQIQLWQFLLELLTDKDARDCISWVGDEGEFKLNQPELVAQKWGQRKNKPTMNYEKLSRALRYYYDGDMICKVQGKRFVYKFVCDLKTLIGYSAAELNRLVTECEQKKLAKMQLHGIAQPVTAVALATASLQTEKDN
The method in brief: as §1

A further assay has as its target T3, ERG (Homo sapiens, UniProt P11308 1-479).
T3 sequence: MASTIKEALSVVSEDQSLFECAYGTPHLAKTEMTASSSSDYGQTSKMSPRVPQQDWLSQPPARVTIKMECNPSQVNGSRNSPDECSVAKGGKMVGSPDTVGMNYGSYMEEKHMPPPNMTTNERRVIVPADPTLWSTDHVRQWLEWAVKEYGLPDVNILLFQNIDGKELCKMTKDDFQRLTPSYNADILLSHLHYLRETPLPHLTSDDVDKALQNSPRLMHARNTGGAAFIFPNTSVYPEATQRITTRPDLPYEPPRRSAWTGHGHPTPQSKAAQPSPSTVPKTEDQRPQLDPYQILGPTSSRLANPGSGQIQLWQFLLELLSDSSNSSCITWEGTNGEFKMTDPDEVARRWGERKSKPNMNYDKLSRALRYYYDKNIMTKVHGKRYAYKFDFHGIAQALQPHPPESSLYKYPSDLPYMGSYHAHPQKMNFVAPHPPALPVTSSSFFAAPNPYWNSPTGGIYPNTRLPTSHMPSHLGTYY
Summed up: as §1

The target of another assay is ELF1 (Homo sapiens, UniProt P32519 1-619). The method in brief:
as §1

In another assay the target is T4, EHF (Homo sapiens, UniProt Q9NZC4 1-300).
T4 sequence: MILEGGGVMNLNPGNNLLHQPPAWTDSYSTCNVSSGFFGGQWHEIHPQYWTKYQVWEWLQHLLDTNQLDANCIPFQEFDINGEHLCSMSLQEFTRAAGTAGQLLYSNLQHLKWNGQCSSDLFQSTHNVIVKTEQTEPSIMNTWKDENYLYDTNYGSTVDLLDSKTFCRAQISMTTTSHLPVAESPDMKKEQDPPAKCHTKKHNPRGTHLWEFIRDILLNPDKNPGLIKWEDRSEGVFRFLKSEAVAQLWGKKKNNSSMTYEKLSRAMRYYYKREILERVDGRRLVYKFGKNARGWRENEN
The method in brief:
as §1

For another assay, the target named is SPI1 (Homo sapiens, UniProt P17947 1-270). The method in brief:
as §1

The target in the next assay is SPIB (Homo sapiens, UniProt Q01892 1-262). Summed up: as §1
The next assay addresses T5, FEV (Homo sapiens, UniProt Q99581 1-238).
T5 sequence: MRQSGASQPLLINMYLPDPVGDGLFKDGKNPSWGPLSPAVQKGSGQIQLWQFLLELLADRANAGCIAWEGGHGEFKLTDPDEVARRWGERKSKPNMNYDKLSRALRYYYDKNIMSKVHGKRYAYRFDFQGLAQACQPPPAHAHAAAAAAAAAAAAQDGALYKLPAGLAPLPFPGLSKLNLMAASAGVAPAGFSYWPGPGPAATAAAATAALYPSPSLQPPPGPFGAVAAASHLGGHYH
Summed up:
as §1

The next assay has as its target ETV5 (Homo sapiens, UniProt P41161 1-510). Summed up:
as §1

The next assay concerns the target ELF4 (Homo sapiens, UniProt Q99607 1-663). Summed up: as §1
In another assay the target is T6, ELK4 (Homo sapiens, UniProt P28324-2 1-405).
T6 sequence: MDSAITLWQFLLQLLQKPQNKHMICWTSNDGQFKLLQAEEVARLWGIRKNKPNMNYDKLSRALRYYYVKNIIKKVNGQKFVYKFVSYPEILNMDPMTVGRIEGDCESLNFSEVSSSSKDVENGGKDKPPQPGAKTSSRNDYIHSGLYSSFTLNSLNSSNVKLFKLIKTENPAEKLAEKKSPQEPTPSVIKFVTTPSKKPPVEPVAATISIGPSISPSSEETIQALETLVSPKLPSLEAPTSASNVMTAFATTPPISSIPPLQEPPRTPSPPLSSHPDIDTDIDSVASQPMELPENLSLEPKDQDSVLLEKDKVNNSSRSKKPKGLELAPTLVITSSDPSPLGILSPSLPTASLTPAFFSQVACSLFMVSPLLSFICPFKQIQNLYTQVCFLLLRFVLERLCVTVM
Summed up:
as §1

The target in the next assay is ETV1 (Homo sapiens, UniProt P50549 1-477). Summed up:
as §1

Another assay has as its target T7, ERF (Homo sapiens, UniProt P50548 1-548).
T7 sequence: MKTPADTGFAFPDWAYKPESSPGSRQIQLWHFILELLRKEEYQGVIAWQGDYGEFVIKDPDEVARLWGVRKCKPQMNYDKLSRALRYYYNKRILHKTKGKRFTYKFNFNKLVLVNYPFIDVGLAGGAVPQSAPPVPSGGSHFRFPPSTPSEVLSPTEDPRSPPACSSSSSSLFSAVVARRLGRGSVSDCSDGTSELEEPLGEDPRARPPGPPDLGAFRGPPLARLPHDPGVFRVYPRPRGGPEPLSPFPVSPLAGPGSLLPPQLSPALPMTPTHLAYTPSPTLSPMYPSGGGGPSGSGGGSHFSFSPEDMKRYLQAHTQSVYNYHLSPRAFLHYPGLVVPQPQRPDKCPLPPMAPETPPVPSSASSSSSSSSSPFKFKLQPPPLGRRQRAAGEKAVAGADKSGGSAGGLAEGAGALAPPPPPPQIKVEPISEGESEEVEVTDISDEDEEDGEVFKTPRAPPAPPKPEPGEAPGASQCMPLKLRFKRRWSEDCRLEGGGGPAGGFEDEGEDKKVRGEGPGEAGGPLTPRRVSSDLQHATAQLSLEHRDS
Summed up:
as §1

The next assay concerns the target T8, ETV3L (Homo sapiens, UniProt Q6ZN32 1-361).
T8 sequence: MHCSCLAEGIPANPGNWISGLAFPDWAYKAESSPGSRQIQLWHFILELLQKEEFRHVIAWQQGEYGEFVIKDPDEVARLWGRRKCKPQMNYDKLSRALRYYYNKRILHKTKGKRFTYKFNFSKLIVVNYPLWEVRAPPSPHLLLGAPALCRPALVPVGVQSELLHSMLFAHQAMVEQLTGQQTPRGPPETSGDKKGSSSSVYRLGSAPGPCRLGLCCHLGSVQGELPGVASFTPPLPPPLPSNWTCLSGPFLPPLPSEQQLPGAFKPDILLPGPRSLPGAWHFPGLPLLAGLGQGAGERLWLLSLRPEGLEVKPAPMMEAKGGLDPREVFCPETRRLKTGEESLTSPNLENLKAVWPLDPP
Summed up: as §1

A further assay has as its target T9, ETS2 (Homo sapiens, UniProt P15036 1-469).
T9 sequence: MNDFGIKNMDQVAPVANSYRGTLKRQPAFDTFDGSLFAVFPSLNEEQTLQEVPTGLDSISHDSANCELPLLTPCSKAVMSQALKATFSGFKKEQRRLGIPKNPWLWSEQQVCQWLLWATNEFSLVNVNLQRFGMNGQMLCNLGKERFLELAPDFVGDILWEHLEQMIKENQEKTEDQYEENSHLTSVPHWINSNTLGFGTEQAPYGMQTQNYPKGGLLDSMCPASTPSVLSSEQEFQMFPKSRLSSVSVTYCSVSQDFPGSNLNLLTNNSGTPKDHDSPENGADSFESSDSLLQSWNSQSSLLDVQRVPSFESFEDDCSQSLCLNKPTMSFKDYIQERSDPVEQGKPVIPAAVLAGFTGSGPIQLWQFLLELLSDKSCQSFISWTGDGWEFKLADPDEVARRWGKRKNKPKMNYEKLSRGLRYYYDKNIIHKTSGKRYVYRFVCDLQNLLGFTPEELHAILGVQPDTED
The method in brief: as §1

The target of another assay is T10, SPDEF (Homo sapiens, UniProt O95238 1-335).
T10 sequence: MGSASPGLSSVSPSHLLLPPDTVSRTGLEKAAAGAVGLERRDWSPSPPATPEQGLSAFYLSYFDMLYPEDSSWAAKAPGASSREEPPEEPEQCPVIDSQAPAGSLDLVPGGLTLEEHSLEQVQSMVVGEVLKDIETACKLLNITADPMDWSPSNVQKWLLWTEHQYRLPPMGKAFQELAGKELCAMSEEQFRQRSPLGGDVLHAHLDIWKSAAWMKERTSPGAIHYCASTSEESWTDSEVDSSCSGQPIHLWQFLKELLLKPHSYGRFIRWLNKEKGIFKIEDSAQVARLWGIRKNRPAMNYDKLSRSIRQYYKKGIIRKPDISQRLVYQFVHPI
The method in brief:
as §1

In a further assay the target is T11, ETV3 (Homo sapiens, UniProt P41162-2 1-143).
T11 sequence: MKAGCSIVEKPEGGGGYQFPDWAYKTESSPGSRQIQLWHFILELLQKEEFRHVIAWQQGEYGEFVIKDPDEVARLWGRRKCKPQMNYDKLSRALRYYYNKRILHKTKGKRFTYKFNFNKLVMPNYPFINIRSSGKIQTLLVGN
The method in brief:
as §1

The next assay concerns the target ETV6 (Homo sapiens, UniProt P41212 1-452). Summed up: as §1

ETV6, sequence (P41212 whole entry): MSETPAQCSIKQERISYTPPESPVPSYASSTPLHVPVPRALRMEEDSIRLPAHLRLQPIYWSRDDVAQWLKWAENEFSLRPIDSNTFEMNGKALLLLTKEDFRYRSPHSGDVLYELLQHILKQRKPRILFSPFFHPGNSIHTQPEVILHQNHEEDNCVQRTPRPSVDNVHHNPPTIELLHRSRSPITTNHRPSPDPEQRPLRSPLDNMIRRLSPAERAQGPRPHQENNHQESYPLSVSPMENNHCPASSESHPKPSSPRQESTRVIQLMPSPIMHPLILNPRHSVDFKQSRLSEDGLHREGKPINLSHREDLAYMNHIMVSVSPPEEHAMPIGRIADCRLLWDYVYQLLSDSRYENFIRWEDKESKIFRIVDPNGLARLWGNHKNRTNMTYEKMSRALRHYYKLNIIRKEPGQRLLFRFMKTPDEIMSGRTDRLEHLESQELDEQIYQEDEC
ELF4, sequence (Q99607 whole entry): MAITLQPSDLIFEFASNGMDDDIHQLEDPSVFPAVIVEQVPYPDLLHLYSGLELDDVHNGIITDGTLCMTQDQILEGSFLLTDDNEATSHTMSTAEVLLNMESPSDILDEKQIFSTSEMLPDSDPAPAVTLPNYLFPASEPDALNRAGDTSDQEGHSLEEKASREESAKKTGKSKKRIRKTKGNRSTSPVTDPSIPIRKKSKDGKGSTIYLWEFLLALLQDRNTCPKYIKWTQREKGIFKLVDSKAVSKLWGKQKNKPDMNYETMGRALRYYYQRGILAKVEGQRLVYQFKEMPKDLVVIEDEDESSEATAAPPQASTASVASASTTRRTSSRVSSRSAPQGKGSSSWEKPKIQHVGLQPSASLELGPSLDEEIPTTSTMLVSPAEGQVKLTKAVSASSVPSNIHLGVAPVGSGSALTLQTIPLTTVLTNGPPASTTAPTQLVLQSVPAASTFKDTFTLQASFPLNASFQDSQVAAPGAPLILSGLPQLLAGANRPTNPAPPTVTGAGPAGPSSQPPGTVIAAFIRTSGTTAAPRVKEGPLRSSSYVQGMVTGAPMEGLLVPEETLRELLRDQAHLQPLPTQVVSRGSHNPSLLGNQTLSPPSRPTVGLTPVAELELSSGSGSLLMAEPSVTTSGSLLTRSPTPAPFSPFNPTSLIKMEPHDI
SPIB, sequence (Q01892 whole entry): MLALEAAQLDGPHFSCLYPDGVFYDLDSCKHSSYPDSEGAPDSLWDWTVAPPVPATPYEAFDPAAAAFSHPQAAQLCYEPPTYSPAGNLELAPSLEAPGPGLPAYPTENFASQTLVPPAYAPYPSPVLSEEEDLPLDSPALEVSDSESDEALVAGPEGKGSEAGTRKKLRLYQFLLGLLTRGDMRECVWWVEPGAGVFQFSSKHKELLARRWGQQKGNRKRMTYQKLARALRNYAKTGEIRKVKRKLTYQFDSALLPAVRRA
ELF1, sequence (P32519 whole entry): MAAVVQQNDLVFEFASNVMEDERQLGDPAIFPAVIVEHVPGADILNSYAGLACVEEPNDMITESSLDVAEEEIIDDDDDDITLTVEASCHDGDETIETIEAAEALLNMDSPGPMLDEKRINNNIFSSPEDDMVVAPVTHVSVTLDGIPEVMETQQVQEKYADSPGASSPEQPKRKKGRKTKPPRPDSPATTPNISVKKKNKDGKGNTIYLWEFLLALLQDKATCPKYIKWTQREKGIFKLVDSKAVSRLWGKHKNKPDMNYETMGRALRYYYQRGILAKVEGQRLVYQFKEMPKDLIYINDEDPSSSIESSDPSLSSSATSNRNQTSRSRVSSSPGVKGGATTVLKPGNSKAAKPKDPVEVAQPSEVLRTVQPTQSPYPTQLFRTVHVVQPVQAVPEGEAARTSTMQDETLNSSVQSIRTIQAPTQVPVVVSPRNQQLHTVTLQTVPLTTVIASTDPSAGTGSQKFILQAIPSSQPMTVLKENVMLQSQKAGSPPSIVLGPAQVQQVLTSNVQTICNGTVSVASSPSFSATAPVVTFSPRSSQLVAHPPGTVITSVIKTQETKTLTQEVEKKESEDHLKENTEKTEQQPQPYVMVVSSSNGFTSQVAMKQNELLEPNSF
ETV5, sequence (P41161 whole entry): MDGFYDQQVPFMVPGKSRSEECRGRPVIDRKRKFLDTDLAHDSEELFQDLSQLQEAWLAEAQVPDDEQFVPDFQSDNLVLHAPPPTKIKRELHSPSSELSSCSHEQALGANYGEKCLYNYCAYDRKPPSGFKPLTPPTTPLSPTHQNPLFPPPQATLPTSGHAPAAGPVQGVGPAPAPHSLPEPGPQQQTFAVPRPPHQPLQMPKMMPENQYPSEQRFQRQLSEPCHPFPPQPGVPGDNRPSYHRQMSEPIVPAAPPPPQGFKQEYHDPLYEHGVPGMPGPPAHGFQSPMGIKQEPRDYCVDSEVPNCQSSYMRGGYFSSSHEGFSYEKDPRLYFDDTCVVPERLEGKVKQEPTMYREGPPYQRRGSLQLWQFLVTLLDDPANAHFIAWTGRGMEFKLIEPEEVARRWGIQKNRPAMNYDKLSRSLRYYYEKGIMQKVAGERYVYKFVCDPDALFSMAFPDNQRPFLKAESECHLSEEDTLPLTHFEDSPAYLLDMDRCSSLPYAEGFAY
ETV1, sequence (P50549 whole entry): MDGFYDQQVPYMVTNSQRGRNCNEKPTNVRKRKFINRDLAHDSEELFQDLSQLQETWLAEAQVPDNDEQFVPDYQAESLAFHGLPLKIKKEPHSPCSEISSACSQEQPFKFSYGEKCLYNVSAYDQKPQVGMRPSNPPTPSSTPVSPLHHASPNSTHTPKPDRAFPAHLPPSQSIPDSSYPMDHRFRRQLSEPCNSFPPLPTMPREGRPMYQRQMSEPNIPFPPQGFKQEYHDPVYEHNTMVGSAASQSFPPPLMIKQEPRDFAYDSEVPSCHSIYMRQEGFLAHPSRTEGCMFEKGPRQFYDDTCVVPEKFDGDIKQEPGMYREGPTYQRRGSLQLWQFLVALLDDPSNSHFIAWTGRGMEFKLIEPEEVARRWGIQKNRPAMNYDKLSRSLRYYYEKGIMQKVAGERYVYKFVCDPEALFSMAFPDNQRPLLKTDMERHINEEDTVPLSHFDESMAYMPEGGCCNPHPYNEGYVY

In the case of CACCGG, the binding signal is 1.16 fold enrichment (6-mer frequency, TF over GST control) with ELK1; 1.04 fold enrichment (6-mer frequency, TF over GST control) in the assay with GABPA; 1.27 fold enrichment (6-mer frequency, TF over GST control) with ERG; 1.09 fold enrichment (6-mer frequency, TF over GST control) in the assay with ELF1; 1.13 fold enrichment (6-mer frequency, TF over GST control) in the assay with EHF; 1.08 fold enrichment (6-mer frequency, TF over GST control) in the assay with SPI1. Moreover, the binding signal is 1.16 fold enrichment (6-mer frequency, TF over GST control) with SPIB; 1.75 fold enrichment (6-mer frequency, TF over GST control) with FEV; 1.21 fold enrichment (6-mer frequency, TF over GST control) with ETV5; 1.16 fold enrichment (6-mer frequency, TF over GST control) with ELF4; 1.05 fold enrichment (6-mer frequency, TF over GST control) with ELK4; 1.21 fold enrichment (6-mer frequency, TF over GST control) in the assay with ETV1. For the same sequence, the binding signal with ERF is 1.08 fold enrichment (6-mer frequency, TF over GST control); with ETV3L, 1.14 fold enrichment (6-mer frequency, TF over GST control); in the assay with ETS2 it was 1.17 fold enrichment (6-mer frequency, TF over GST control); with SPDEF, 1.08 fold enrichment (6-mer frequency, TF over GST control); with ETV3, 1.14 fold enrichment (6-mer frequency, TF over GST control); with ETV6, 1.09 fold enrichment (6-mer frequency, TF over GST control).
